Screen size: about 210,000 compounds; about 520 (0.25%) were called active. Shown is part of a subset that was picked to be rich in actives. Unmarked numbers belong to inactive results. Rule as the data show it: active = inhibition above about 50%; inactive = the rest.
What follows are compounds tested on Plasmodium falciparum apicoplast DNA polymerase (apPOL) (assay: Pf-apPOL inhibitors, biochemical, fluorescence (AID 1794808)). Conditions: Recombinant Pf-apPOL, molecular beacon fluorescence, 1.5 h; at 10 µM; stronger effect = higher value.

SMILES | inhibition
COc1ccc(C=C2Oc3c(ccc(O)c3CN3CCCCCC3)C2=O)cc1OC | -19.5%
COc1ccc(C2=NOC(C(=O)N3CCCc4ccccc43)C2)cc1OC (configuration not stated) | -3.1%
CCCCC(NC(C)=O)C(=O)O (configuration not stated) | 4.1%
CN1CCN(C(=O)C2CCC(=O)N2Cc2ccccc2Cl)CC1 (configuration not stated) | -11.4%
Cc1cccc(N2CCN(C(=O)c3ccc(F)cc3)C(C)C2=O)c1 (configuration not stated) | 0.4%
COc1cccc2sc(=NC(=O)c3cccc(F)c3)n(C)c12 | 2.7%
c1ccc(-c2nnc(SCc3nc4ccccc4[nH]3)o2)cc1 | -3%
Cc1cc(Cl)ccc1NC(=O)CCc1ccccc1 | 52.8% (active)
COc1ccc2nc(SCC(=O)c3ccc(Cl)c(Cl)c3)[nH]c2c1 | 79.6% (active)
CCN(CC)S(=O)(=O)c1ccc(Cl)c(C(=O)O)c1 | -5%
COc1ccc(NC(=O)CSc2nc3c(cnn3-c3ccc(C)cc3)c(=O)[nH]2)c(OC)c1 | 3.2%
Cc1nc(-c2ccccc2F)sc1C(=O)N1CCCC1 | -7.4%
Cc1nc(-c2ccccc2)sc1C(=O)ON=C(N)c1ccc([N+](=O)[O-])o1 | 11.5%
O=C(Nc1cc(F)c2nc(N3CCCC3)ccc2c1)c1cccc(F)c1 | 0.1%
CC(C)(C)C(O)CCNC(=O)C(=O)NCc1ccccc1 (configuration not stated) | -5.8%
O=C(CSc1nnc(SCC(=O)NCCSCc2ccco2)s1)NCCSCc1ccco1 | 91.9% (active)
CC(=O)Nc1ccc(C(=O)N2CCN(c3cccc(Cl)c3)CC2)cc1 | 9.7%
CC(C)CC1=NN(C(=O)c2cccc(Cl)c2)C(O)(C(F)(F)F)C1 (configuration not stated) | 2%
COc1ccc2nc(SCC(=O)NCc3cccs3)[nH]c2c1 | -5.8%
NC(COc1ccc(Cl)cc1)=NOC(=O)c1ccsc1 | -6.2%
CCC(CC)C(=O)N1CCN(c2ccc([N+](=O)[O-])cc2)CC1 | -4.2%
CC(C=CC=C(C)C(=O)OC1OC(COC2OC(CO)C(O)C(O)C2O)C(O)C(O)C1O)=CC=CC=C(C)C=CC=C(C)C(=O)OC1OC(COC2OC(CO)C(O)C(O)C2O)C(O)C(O)C1O (configuration not stated) | -1.1%
O=C(CSc1nnc(NC(=O)c2cc(-c3ccco3)on2)s1)NC1CCCC1 | 60.9% (active)
O=C(COc1ccc(F)cc1)Nc1nnc(C2CC(=O)N(c3ccccc3)C2)o1 (configuration not stated) | 4.1%
O=C1C(Nc2ccccc2)=CC(c2ccc([N+](=O)[O-])cc2)N1c1ccccc1 (configuration not stated) | 8.9%
CCCNc1cc(N2CCC(CCC(=O)NC(C)C)CC2)ncn1 | -1.9%
COc1cccc(-c2cc3n(n2)CCCN(C(=O)Cc2ccsc2)C3)c1 | -7.6%

From PubChem BioAssay AID1794808 (University of Kansas High Throughput Screening Laboratory, 2022)
